This passage reports outcome results from PubChem BioAssay (NCATS).

The structures appear in SMILES notation. The source made the active and inactive calls. The call rests on the fitted dose curve; in most records, active means well fitted curve in the direction sought with a large enough effect; inactive means no such curve, though single readings can be large or run the other way.

The nature of the experiment: qHTS for small molecule inhibitors of Yes1 kinase: Counter Assay (AID 686950).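 Further: no kinase present so only ADP-Glo detection of a fixed ADP amount is tested; luminescence from ADP-Glo reporting ADP in a fixed ATP and ADP mixture.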 The conditions noted are these: series mostly up to 76.9 µM. An excerpt: The Src family of non-receptor protein tyrosine kinases contains nine members, including Yes1, Src, Fyn, Lyn, and […]. These kinases have important roles in a variety of cellular functions, such as cell proliferation, survival, and differentiation. Src, the most well characterized member of this family, has been previously identified as a proto-oncogene. […] In melanoma, it has been shown that Yes1, and not other family members, such as Src, is functionally involved in the malignant phenotype. Additionally, a recent study examining the downregulation of Yes1 by shRNA found significant effects on cell survival/growth for basal-like and Her2-positive breast cancers. Despite the potential for Yes1 to be a target for the above-described cancers, there are very few reports on the identification of potent and selective inhibitors of Yes1 kinase. Antagonists of Yes1 would further elucidate Yes1 biology and help to confirm whether Yes1 is a viable target for therapeutic intervention in a variety of cancers.
A compound that inhibits Yes1 could be important for the treatment of various cancers in which Yes1 is highly expressed and can also be used as a tool compound to help further elucidate Yes1 biology. To that end, we have developed a sensitive HTS biochemical assay for Yes1 activity. This assay was screened against several small compound libraries to look for modulators of activity. The cherrypicked compounds were screened against this counter assay, which evaluates whether the compounds have any effect on the ADP-Glo detection kit. Compounds that show inhibition in this assay have interference with the detection system. Inactivity is the desired output for this assay.
NIH Molecular Libraries Probe Production Centers Network [MLPCN]
NIH Chemical Genomics Center [NCGC]
Two microliter of buffer (columns 1-48) are dispensed into Greiner, white solid-bottom 1536-well assay plates. Compounds (23 nL) are then transferred via Kalypsys pin tool equipped with 1536-pin array (10 nL slotted pins, V&P Scientific, San Diego, CA). The library compounds are in columns 5-48 and columns 1-4 serve as controls with DMSO. Following addition of compound and a 20 minute incubation, 1 uL of substrate/product mix (ATP and ADP from Sigma-Aldrich, St. Louis, MO) is added to columns 1, 2, 5-48 and 1 uL of substrate (ATP) is added to columns 3-4, and the plate is incubated for 60 minutes at room temperature. The amount of ADP is then quantified by the ADP-Glo Kit (Promega, Madison, WI). First, 2 uL of the first kit reagent is added, and the reaction is incubated for 45 minutes; then, 4 uL of the second kit reagent are added and the reaction is incubated for 30 minutes at which time the luminescence is read on a Viewlux plate reader (Perkin-Elmer, Waltham, MA). The final concentration of reagents in the reaction are 0.08 mM ATP and 0.02 mM ADP (or 0.1 mM ATP in the no ADP control columns), 100 uM EGTA, 10 mM MgCl2, 50 mM Tris pH 7.5, 1 mM DTT, 150 mM NaCl, 0.01% Brij-35, and 5% glycerol. Data are normalized to DMSO-treated control columns with ATP and […] (maximum signal) and with just ATP (minimum signal).
For orientation: Quantitative high-throughput screening tests each substance at several concentrations.
Consider `Cc1nnc(C(=O)NC(C)(C)c2nc(C(=O)NCc3ccc(F)cc3)c(O)c(=O)n2C)o1`, for which the molecule was called inactive.

On to `NC1(c2ccc(-c3nc4ccn5c(=O)[nH]nc5c4cc3-c3ccccc3)cc2)CCC1`, for which the molecule was called inactive.

`O=S(=O)(c1cccc2cnccc12)N1CCCNCC1`: the molecule was called inactive.

Regarding `CC(C)C[C@H](NC(=O)[C@H](CCc1ccccc1)NC(=O)CN1CCOCC1)C(=O)N[C@@H](Cc1ccccc1)C(=O)N[C@@H](CC(C)C)C(=O)[C@@]1(C)CO1`, the molecule was classed as inactive.

Turning to `COc1cc2nc(N3CCCN(C)CC3)nc(NC3CCN(Cc4ccccc4)CC3)c2cc1OC`, the molecule was classed as inactive.

In the case of `CCN(CC)CCn1c(=O)c(Cc2ccc(OC)cc2)nc2ccccc21`, the molecule was called inactive.

With `CNC(=O)c1cc(Oc2ccc(NC(=O)Nc3ccc(Cl)c(C(F)(F)F)c3)cc2)ccn1`, the result was inactive.

Consider `COc1cc2c(Nc3ccc(Br)cc3F)ncnc2cc1OCC1CCN(C)CC1`, for which the molecule was called inactive.

With `COc1cc([C@@H]2c3cc4c(cc3[C@H](O)[C@H]3COC(=O)[C@H]23)OCO4)cc(OC)c1OC`, the result was inactive.

`Cc1c(-c2ccc(O)cc2)n(Cc2ccc(OCCN3CCCCCC3)cc2)c2ccc(O)cc12`: the outcome was inactive.
